Compounds with a hit are over-represented: about 3.5% of the library has one in this group of screens.
FBW7 act – activators of human E3 ligase FBW7; 650,000 compounds, 0.13% hits; normalized activity (activation), % at 26.1 µM; Q969H0; AlphaScreen FBW7–phospho-cyclin E peptide binding, activator screen; in the data active means normalized activity above about 1.9%;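 further: purified mutant Fbw7 with reduced substrate affinity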
MITF primary – blocks human microphthalmia-associated transcription factor | AlphaScreen MITF homodimerization, bead proximity signal | O75030 | inhibition, % at 2.6 µM | 650,000 compounds, 0.91% hits; in the data active means inhibition above about 50%
Target sequence (O75030 whole entry, looked up): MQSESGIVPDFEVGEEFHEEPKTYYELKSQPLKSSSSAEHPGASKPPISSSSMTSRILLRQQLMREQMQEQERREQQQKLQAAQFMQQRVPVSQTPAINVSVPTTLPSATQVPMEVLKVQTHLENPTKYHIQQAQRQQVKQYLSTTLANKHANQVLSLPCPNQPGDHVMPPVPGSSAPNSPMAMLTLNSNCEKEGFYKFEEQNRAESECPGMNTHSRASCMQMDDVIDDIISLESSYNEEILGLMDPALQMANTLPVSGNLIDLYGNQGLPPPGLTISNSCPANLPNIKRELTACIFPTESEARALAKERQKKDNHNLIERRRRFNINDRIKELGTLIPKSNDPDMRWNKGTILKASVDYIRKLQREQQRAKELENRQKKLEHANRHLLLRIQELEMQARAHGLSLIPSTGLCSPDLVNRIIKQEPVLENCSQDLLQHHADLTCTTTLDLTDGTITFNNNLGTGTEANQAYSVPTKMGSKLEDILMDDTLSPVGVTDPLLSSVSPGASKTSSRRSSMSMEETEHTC
GPR151 ag – human GPR151 activation; Q8TDV0; PathHunter beta-arrestin GPR151 cells, luminescence; activation, % at 11.2 µM; 650,000 compounds, 1% hits; in the data active means activation above about 4.9%
TEAD-YAP inh – TEAD-YAP interaction inhibition | HEK-TIYL cells, TEAD-Gal4/YAP UAS-luciferase luminescence | inhibition, % at 9.12 µM | 640,000 compounds, 1.4% hits | AID 1259422; in the data active means inhibition above about 32%
Each line names hits and unclear results; the compound was inactive in the other large screens.

COc1ccc(C(c2ccc3cccnc3c2O)N2CCCC2)cc1 (stereo not drawn)	TEAD-YAP inh 84
O=C(CSc1nc2ccccc2[nH]1)c1ccc(Cl)cc1	none
COc1ccc(-n2c(=S)[nH]c3cc(C(=O)Nc4cccc(C)c4)ccc3c2=O)c(OC)c1	TEAD-YAP inh 47.8
CCC(C)(C)NC(=O)C(c1cccs1)N(CCOC)C(=O)Cn1nnc2ccccc21 (stereo not drawn)	none
CC(C)CC(=O)Nc1ccc(-c2cn3ccccc3n2)cc1	TEAD-YAP inh 41
COc1ccc(NC(=O)CNS(=O)(=O)c2cccc3nonc23)cc1Cl	none
Cc1sc2ncc(C(=O)N(C)Cc3ccccc3)c(=O)n2c1C	none
COc1ccc(CCN(C)C2CCCN(Cc3ccoc3)C2)cc1OC (stereo not drawn)	none
CC1=NN(CCC#N)C(=O)/C1=C/c1ccc(N)cc1	none
CCOC(=O)c1c(NC(=O)c2sc3cccc(Cl)c3c2Cl)sc2c1CCCC2	none
CCN(c1ccc(NC(=O)CSc2nc(N)cc(=O)[nH]2)cc1)C(C)C	none
CC(=O)c1oc2ccc3c(C)cc(=O)oc3c2c1C	none
N#C/C(=C/c1ccccc1O)C(=O)Nc1ccc(O)cc1	TEAD-YAP inh 70.5
COc1ccc(NC(=O)c2sc3nc(N)c(C#N)cc3c2N)cc1	FBW7 act 18
Cc1ccc2c(c1)=C(c1sc(=O)n(CC(=O)c3ccccc3)c1O)C(=O)N=2	none
COc1cccc(NC(=O)N2CCC3(CC2)NCCc2c3[nH]c3ccc(Cl)cc23)c1	TEAD-YAP inh 48
CC(C)(C)c1ccc(/C=C/C(=O)Nc2ccccn2)cc1	TEAD-YAP inh 70
CC(=O)OC(OC(C)=O)C12C=CC(O1)C1C(=O)N(c3cccc(C)c3)C(=O)C12 (stereo not drawn)	none
Cc1ccc(-c2ncn(-c3ccc(Nc4ncc5ccc(-c6cn[nH]c6C)cc5n4)cc3)n2)cn1	TEAD-YAP inh 43
COc1ccc(S(=O)(=O)Nc2cc(Cl)ccc2OC)cc1	TEAD-YAP inh 61
O=[N+]([O-])c1ccc(O)c(/C=N/Nc2ncccc2[N+](=O)[O-])c1	none
O=[N+]([O-])c1ccc(/C=C/c2nc3ccc([N+](=O)[O-])cc3[nH]2)cc1	none
Cc1ccc(OCC(=O)Nc2cccc(C(=O)O)c2)cc1	TEAD-YAP inh 68.9
COc1ccc(O)c(C(=O)CC(=O)c2ccccc2Cl)c1	none
Cc1ccc(C)c(-c2csc(NC(=O)c3cc([N+](=O)[O-])ccc3Cl)n2)c1	TEAD-YAP inh 53
O=C(CCl)N(Cc1cccs1)c1ccc2c(c1)OCCO2	TEAD-YAP inh 37
CCn1cc(C(=O)NCc2ccc3c(c2)OCO3)c2c3ccccc3n(C)c2c1=O	none
O=C(/C=C/Nc1ccc(F)cc1Br)c1ccccc1	TEAD-YAP inh 85.9
O=C(Nc1ccc(-c2nc3ccccc3o2)cc1)C1CCN(CCCn2cccn2)CC1	TEAD-YAP inh 78
CCOc1ccc(/C=C2\C(=O)ON=C2c2ccc(Cl)cc2)cc1	MITF primary 59
CC1CCN(CC(=O)Nc2ccc(Br)cc2)CC1	none
CC(=O)c1ccc(Nc2nccc(-c3cccc(NS(C)(=O)=O)c3)n2)cc1	TEAD-YAP inh 82
O=C1NC(=S)S/C1=C/c1ccc([N+](=O)[O-])o1	MITF primary 74
COc1cc(/C=C2/C(=O)ON=C2c2ccccc2)cc(OC)c1OC	MITF primary 56
O=C(CN(c1cccc([N+](=O)[O-])c1)S(=O)(=O)c1ccccc1)Nc1cccc(Cl)c1	none
OCc1ccc(-c2cnn3c(N4CCOCC4)ccnc23)cc1	TEAD-YAP inh 42
O=C(O)CNS(=O)(=O)Cc1ccccc1	none
Cc1ccc(OCCCNC(C)(C)C)cc1	none
Cc1noc(C)c1CN1CCN(C(=O)c2cc(=O)c3ccccc3o2)CC1	none
O=C1OC(/C=C\c2cccc([N+](=O)[O-])c2)=NC/1=C/c1cccnc1	none
CCS(=O)(=O)c1ncc(Cl)c(C(=O)Nc2cccc(C(F)(F)F)c2)n1	TEAD-YAP inh 34.1
CCCCNc1nc2ccccc2c2nc(-c3ccncc3)nn12	none
Cc1ccc(C)c(-n2c3nc(=O)[nH]c(=O)c-3cc3cc([N+](=O)[O-])ccc32)c1	TEAD-YAP inh 57
CCC1(C)Cc2c(sc3nc(SCc4ccc(Cl)c(Cl)c4)n(Cc4ccccc4)c(=O)c23)CO1 (stereo not drawn)	none
COc1cccc(C2=NN3C(C2)c2cccc(OC)c2OC3c2ccc(SC)cc2)c1 (stereo not drawn)	TEAD-YAP inh 47
CNC(=O)OCc1ccc(-c2ccc(C)cc2)o1	none
c1ccc(-n2cnc3c(NCc4nc5ccccc5[nH]4)nc(N4CCC(N5CCOCC5)CC4)nc32)cc1	TEAD-YAP inh 44
O=C(O)c1cc2c3c(c1)C1C=CCC1C(c1ccccc1)N3CC1CC=CC21 (stereo not drawn)	MITF primary 56
N#C/C(C(N)=O)=C1\Oc2c(cc(O)cc2-c2ccccc2)S1	TEAD-YAP inh 36.7
O=C(O)c1ccccc1C(=O)Nc1ccc(Oc2cccc3ccccc23)cc1	TEAD-YAP inh 82.0
CNc1ccc(Cl)cc1C(=O)c1cc(OC)c(OC)c(OC)c1	TEAD-YAP inh 54
Cc1ccc(NS(=O)(=O)CCOc2ccccc2)cc1F	TEAD-YAP inh 39
COc1cc(C(=O)N2CCN(c3cccc(Cl)c3)CC2)cc(OC)c1OC	TEAD-YAP inh 52.2
Cc1ccccc1-c1nc(CSCC(=O)N2CCCC2)c(C)o1	TEAD-YAP inh 56.0
COc1cccc(/C=N/Nc2ccc(C(=O)O)cc2)c1O	TEAD-YAP inh 83.7
CCc1cccc(NC(=O)c2ccc([N+](=O)[O-])cc2)c1	none
COc1ccc(C(=O)NC(=S)N2CCOCC2)cc1Br	none
O=c1[nH]c(CSc2nnnn2-c2ccccc2)nc2sc3c(c12)CCC3	none
CC(C)n1cnc2c(NCc3nc4ccccc4[nH]3)nc(N3CCN(Cc4ccc5c(c4)OCO5)CC3)nc21	TEAD-YAP inh 68
CCOCC(=O)Nc1ccc(-c2cn3c(C)csc3n2)cc1	TEAD-YAP inh 51
Cc1c(C(=O)OC(C)C)[nH]c2c1C(=O)CC(c1ccccc1)C2 (stereo not drawn)	TEAD-YAP inh 51
Cc1ccc(-c2cnc(NC3CC3)nc2)cc1	TEAD-YAP inh 54
CCOC(=O)N1CCN(c2nc(C)nc3sc(C)c(C)c23)CC1	none
Cc1ccc(C(=O)/C=C/Nc2ccc(F)cc2F)o1	TEAD-YAP inh 61
Cn1c(=O)c2c(nc(Cl)n2Cc2c(F)cccc2Cl)n(C)c1=O	none
CCc1c(C(=O)c2ccccc2)oc2ccc3c(C)cc(=O)oc3c12	TEAD-YAP inh 41
Cc1ccc(-c2ccccc2)n1-c1ccc(C(=O)O)cc1	none
Cc1c(Cc2ccccc2)c(N2CCN(Cc3ccccc3)CC2)n2c(nc3ccccc32)c1C#N	FBW7 act 2.0
CCOc1cc(/C=C2\N=C(c3cccc(C)c3)OC2=O)ccc1OC(C)=O	none
CCNc1nc(Nc2ccc3c(c2)OCO3)c2ncn(C(C)C)c2n1	none
Cc1c(C(=O)N2CCN(c3cccc(Cl)c3)CC2)sc2nc[nH]c(=O)c12	TEAD-YAP inh 48.0
O=C(O)c1cccc2c1NC(c1cccc(Br)c1)C1CC=CC21 (stereo not drawn)	none
Cc1ccsc1-c1nc(CSCC(=O)N2CCCC2)c(C)o1	TEAD-YAP inh 46.1
O=C(NCc1ccccc1)c1c(Cl)nc(Cl)c(Cl)c1Cl	TEAD-YAP inh 46.8
CC(C)[C@@H](CO)Nc1ccc2ncc(-c3ccc(CO)cc3)n2n1	TEAD-YAP inh 43
